Measured values: the OligoGym collection

These sequences were tested against WFDC12 (assay: pooled miR-30 sensor sort-seq; sequence = guide strand). Conditions: shRNA.
Also: reference of the scale not given here.

Point of comparison: TTGACACATCTTCATCCTTGTT, sensor-assay potency score (higher = more potent) -1.2. Against it:
- AACTCCTTCCACAGCCACCAGG — lower, -1.44
- AAGAACGAGAGACACCATGAGG — higher, -1.13
- TGACACATCTTCATCCTTGTTT — higher, 0.329
- TTCACAGGAATCACACACTTGA — higher, -0.211
- TGGTCTGTGTGACACTGGGGAG — lower, -1.92
- TCCTCCTTCTTCCAGTTCCTTC — lower, -1.8
- AACAACACTTCCTTTCCCCCAG — higher, -0.813
- TTGTCAGCTGGGCAAACCCCTG — lower, -1.97
- ATGGCCTTGACACATCTTCATC — lower, -1.78
- TTTAACTCCTTCCACAGCCACC — lower, -1.29

These sequences were tested against WFDC5 in the same assay as above. Conditions: shRNA.

Point of comparison: TGGCTGTCTTCCACGCACTGGT, sensor-assay potency score (higher = more potent) -0.871. Against it:
- TCTGAGTCCTTGTGACACAGGT — higher, -0.214
- TTTTTGCCCGAGCAGTCTGAGT — lower, -1.7
- TTTTGGTGGAGGAAGCAGCATG — lower, -0.976
- AGTCCTTGTGACACAGGTGGTT — lower, -1.67
- TGTAGCAGCACTTCCTGGTCAA — higher, 0.234
- TCTGTAGCAGCACTTCCTGGTC — higher, -0.738
- TGACACAGGTGGTTCATGGGGC — higher, 0.531
- TGTCTTCCACGCACTGGTCAGG — lower, -1.15
- TCTTCCTGCCAAAGACAGCAGG — lower, -1.27
- TTCCTGGTCAAGGGACACTGGC — lower, -1.55
- TCAAGGGACACTGGCTGTCTTC — lower, -1.2

The sequences below were run against WFDC8 in the same assay as above. Conditions: shRNA.

Point of comparison: TATTTGAAGGGTGTGCAGCGGT, sensor-assay potency score (higher = more potent) -0.17. Against it:
- TACATTTCAGTCCACAATGTGA — lower, -1.04
- TTTTTGACTGTCCAGGCCCTGG — lower, -1.19
- TTGTCCATCCTTAACAATTAAC — lower, -1.71
- TGGATTCACAACATTTGTCTGT — higher, -0.069
- TCTCTTTGGGACATAACCCTGG — lower, -0.176
- ATCTGTGTTACATGAGTCCGGA — lower, -0.285
- TTGTGTTTGATCTTCTTGGTCA — higher, 0.398
- AAACCTTTTTTGACTGTCCAGG — lower, -1.14
- TTGGGTTTATCAATCTTGGTAC — higher, 0.104
- TAACAATTAACATGCAGGCCGT — lower, -0.862
- TTAACAATTAACATGCAGGCCG — lower, -0.341

The sequences below were run against WFIKKN1 in the same assay as above. Conditions: shRNA.

Point of comparison: TCTCTCGCTGGTGACTCTGCTT, sensor-assay potency score (higher = more potent) -0.761. Against it:
- TTGTAGAGCACCAGCTGCCCGA — lower, -1.47
- TTGCCATACATCTGATCAGGGC — lower, -0.931
- TCATCCTTGAGCACGTCCTCGA — higher, -0.412
